Experimental findings from PubChem BioAssay (NCI) are described below.

Compounds without any hit were thinned out: in the full panel of roughly 83,000, 20% have a hit.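 Step 1: grow cells in 96-well plates. Step 2: add test compound at a single concentration. Step 3: incubate 48 h. Step 4: record percent growth.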 Unmarked numbers belong to inactive results. Active and inactive are the calls of the source. The calls were made as follows: active = growth percent below 10; inactive = the rest.

Among the test systems are SR leukemia; RPMI-8226 leukemia; OVCAR-8 ovarian; OVCAR-5 ovarian; OVCAR-4 ovarian; SK-OV-3 ovarian; IGROV1 ovarian; OVCAR-3 ovarian; HS 578T breast; NCI/ADR-RES ovarian; T-47D breast; BT-549 breast; MDA-MB-435 melanoma; SW-620 colon; MCF7 breast; HCT-116 colon; KM12 colon; HCC-2998 colon.
Common to all, as to experiment: NCI-60 one-dose screen, 48 h (100 = growth as untreated, 0 = no growth, -100 = all killed)
What all share (conditions): 10 µM unless noted

For `O=C1c2cc(Cl)ccc2S(=O)(=O)c2c(NCCCNCCO)nc3ccccc3c21`, the growth with SR leukemia was -9.98% (active); in the assay on RPMI-8226 leukemia it was -22.2% (active); with OVCAR-8 ovarian, -5.81% (active); in the assay with OVCAR-5 ovarian, -18% (active); in the assay with OVCAR-4 ovarian, -32.2% (active); in the assay on SK-OV-3 ovarian, 75.7%. Also, the growth in the assay with IGROV1 ovarian is 8.88% (active); with OVCAR-3 ovarian, -91.9% (active); in the assay on HS 578T breast, -2.81% (active); with NCI/ADR-RES ovarian, 40.6%; in the assay on T-47D breast it was -60% (active); in the assay with BT-549 breast, 21.7%. Besides, the growth was 2.67% (active) in the assay with MDA-MB-435 melanoma; -74.6% (active) with SW-620 colon; -16.2% (active) in the assay on MCF7 breast; -78% (active) in the assay on HCT-116 colon; 20.1% in the assay on KM12 colon.
For `COC(=O)c1c2c(c(C)[n+]([O-])c1C)C(=O)C=C(NCc1ccc(OC)cc1)C2=O`, the growth in the assay on SR leukemia was -0.642% (active); with RPMI-8226 leukemia, -16.5% (active); in the assay with OVCAR-8 ovarian, 1.17% (active); in the assay with OVCAR-5 ovarian it was -54.6% (active); with OVCAR-4 ovarian it was -98.5% (active); in the assay with SK-OV-3 ovarian, 8.27% (active). Further, the growth with IGROV1 ovarian is -61.5% (active); in the assay on OVCAR-3 ovarian it was -40.5% (active); with HS 578T breast, -10.2% (active); in the assay with NCI/ADR-RES ovarian, -7.81% (active); in the assay on T-47D breast, -31% (active); in the assay on BT-549 breast, -88.8% (active). Besides, the growth in the assay with MDA-MB-435 melanoma was -91.6% (active); in the assay on SW-620 colon, 0.249% (active); in the assay on MCF7 breast it was -55.1% (active); in the assay with HCT-116 colon it was -11.6% (active); in the assay with KM12 colon, -3.93% (active).
`CC(=O)OC[C@]12CCC(C)(C)C[C@H]1[C@@]1(O)[C@H](O)C[C@@H]3[C@@]4(C)CCCNC(C)(C)[C@@H]4CC[C@@]3(C)[C@]1(C)CC2`: the growth in the assay on SR leukemia was 99.3%; in the assay on RPMI-8226 leukemia, 107%; in the assay with OVCAR-8 ovarian, 111%; in the assay on OVCAR-5 ovarian, 102%; in the assay with OVCAR-4 ovarian it was 120%; with SK-OV-3 ovarian, 111%. For the same molecule, the growth was 107% with IGROV1 ovarian; 119% in the assay on OVCAR-3 ovarian; 110% in the assay with HS 578T breast; 113% with NCI/ADR-RES ovarian; 104% in the assay on T-47D breast; 111% in the assay with BT-549 breast. In addition, the growth in the assay on MDA-MB-435 melanoma was 109%; with SW-620 colon it was 109%; in the assay with MCF7 breast, 102%; with HCT-116 colon it was 104%; in the assay with KM12 colon, 113%.
For the molecule `COc1cc2c(c(OC)c1OC)C(=O)CC(c1cccc(NC(=O)c3ccc(Br)cc3)c1)O2` (stereo not drawn), the growth in the assay on SR leukemia was 3.88% (active); in the assay on RPMI-8226 leukemia, -4.85% (active); with OVCAR-8 ovarian, 14.1%; in the assay with OVCAR-5 ovarian, 95.4%; in the assay on OVCAR-4 ovarian, 53.9%; in the assay with SK-OV-3 ovarian it was 74.7%. The growth is 45.9% in the assay on IGROV1 ovarian; 46.5% in the assay on OVCAR-3 ovarian; 71% in the assay on HS 578T breast; 8.47% (active) in the assay on NCI/ADR-RES ovarian; 10% in the assay with T-47D breast; 15.7% in the assay with BT-549 breast. Further, the growth with MDA-MB-435 melanoma was -18.3% (active); with SW-620 colon it was 25.4%; in the assay on MCF7 breast, 23.4%; in the assay on HCT-116 colon, 23.4%; with KM12 colon, 31.6%.
Consider `Cc1cccnc1NC(=S)Nc1ncccc1C`, for which the growth in the assay on SR leukemia is 88.5%; in the assay on RPMI-8226 leukemia it was 80.9%; in the assay on OVCAR-8 ovarian it was 99.3%; with OVCAR-5 ovarian it was 124%; in the assay with OVCAR-4 ovarian, 134%; in the assay with SK-OV-3 ovarian it was -65.6% (active). The growth with IGROV1 ovarian was 103%; in the assay with OVCAR-3 ovarian, 100%; in the assay with HS 578T breast, 111%; with NCI/ADR-RES ovarian, 117%; with T-47D breast it was 99.7%; in the assay with BT-549 breast, 96.1%. Further, the growth was 83.9% in the assay with MDA-MB-435 melanoma; 111% in the assay on SW-620 colon; 82.9% in the assay on MCF7 breast; 101% with HCT-116 colon; 107% in the assay with KM12 colon.
As for `CO[C@H]1/C=C(/C)CCC[C@H](C)[C@H](O)[C@@H](C)C(=O)C(C)(C)[C@@H](O)CC(=O)O[C@@H]1/C(C)=C/c1csc(C)n1`, the growth in the assay with SR leukemia was 19.6%; in the assay on RPMI-8226 leukemia, 14.2%; with OVCAR-8 ovarian, 26.7%; in the assay on OVCAR-5 ovarian, 34.6%; in the assay with OVCAR-4 ovarian, 63.7%; with SK-OV-3 ovarian, 5.27% (active). Also, the growth is 12.8% in the assay with IGROV1 ovarian; -49.9% (active) in the assay on OVCAR-3 ovarian; -21.3% (active) with HS 578T breast; -36.7% (active) in the assay with NCI/ADR-RES ovarian; 42.3% with T-47D breast; 32.3% with BT-549 breast. Besides, the growth with MDA-MB-435 melanoma is -34.8% (active); with SW-620 colon, 33.8%; in the assay on MCF7 breast, 20.4%; in the assay with HCT-116 colon it was 9.39% (active); in the assay with KM12 colon, 5.07% (active).
Regarding `Cc1ccc(Cl)cc1Nc1nc(C(F)(F)F)ccc1C(=O)N/N=C/c1cccnc1`, the growth with SR leukemia was -5.74% (active); with RPMI-8226 leukemia it was 21%; with OVCAR-8 ovarian, 25.1%; in the assay on OVCAR-5 ovarian, 37.9%; in the assay with OVCAR-4 ovarian, 8.59% (active); in the assay on SK-OV-3 ovarian, -15.3% (active). In addition, the growth in the assay on IGROV1 ovarian was 8.35% (active); with OVCAR-3 ovarian, 33.9%; in the assay on HS 578T breast it was 39.9%; with NCI/ADR-RES ovarian it was 13.9%; in the assay with T-47D breast it was 32.9%; with BT-549 breast, 36.7%. The growth in the assay on MDA-MB-435 melanoma was 39.5%; in the assay with SW-620 colon, 22.7%; in the assay on MCF7 breast, 11.7%; in the assay with HCT-116 colon, 25%; in the assay with KM12 colon it was 34.7%.
On to `CC1(C)CCC(S(=O)(=O)c2ccc3c(c2)/C(=N\O)c2cc(S(=O)(=O)N4CCC(O)(c5cccc(C(F)(F)F)c5)CC4)ccc2-3)CC1`, for which the growth was -54% (active) in the assay with SR leukemia; -52.5% (active) with RPMI-8226 leukemia; -73% (active) with OVCAR-8 ovarian; -80.3% (active) with OVCAR-5 ovarian; -92.6% (active) with OVCAR-4 ovarian; -99.6% (active) in the assay with SK-OV-3 ovarian. Moreover, the growth in the assay with IGROV1 ovarian is -32.1% (active); in the assay on OVCAR-3 ovarian it was -98.3% (active); in the assay on HS 578T breast, -56.4% (active); with NCI/ADR-RES ovarian, 61%; in the assay with T-47D breast it was -83.4% (active); in the assay on BT-549 breast, -80.8% (active). In addition, the growth with MDA-MB-435 melanoma was -93.5% (active); with SW-620 colon, -92.9% (active); in the assay on MCF7 breast, -70.9% (active); in the assay with HCT-116 colon, -87.7% (active); in the assay with KM12 colon, -86.7% (active).
Take `COc1ccc2c(O)c(/C=C3\N=Nc4ncccc43)oc2c1C[C@H]1CCNC[C@H]1F`: the growth in the assay on SR leukemia was -40.2% (active); in the assay on RPMI-8226 leukemia, 9.58% (active); in the assay with OVCAR-8 ovarian, 5.11% (active); with OVCAR-5 ovarian, 16%; with OVCAR-4 ovarian, 2.83% (active); in the assay on SK-OV-3 ovarian it was 21%. For the same molecule, the growth in the assay with IGROV1 ovarian was 2.29% (active); in the assay with OVCAR-3 ovarian it was 1.29% (active); in the assay on HS 578T breast, -6.5% (active); in the assay with NCI/ADR-RES ovarian, 31.3%; with T-47D breast it was 41.5%; in the assay on BT-549 breast, -54.6% (active). The growth is 7.14% (active) in the assay on MDA-MB-435 melanoma; -15.5% (active) in the assay with SW-620 colon; -6.67% (active) with HCT-116 colon; 0.205% (active) with HCC-2998 colon; -17.4% (active) in the assay with KM12 colon.
